Measured values taken from PubChem BioAssay (EPA / NIEHS).
Values joined by “and” are separate entries in the source; they are usually repeats but may differ in a detail not shown here. Identical values can stand only once. Some structures have more than one record in an assay (separate samples or runs), and their calls can disagree. Active and inactive are the calls of the source. Rule for the calls: active = hit-call score of the fitted dose curve at least 0.9, where 1 is the maximum; inactive = score below 0.9.

Tests used:
Settings in all cases: mRNA level, 48 h; actives raise or lower the signal
[1] = read-out: Nuclear factor NF-kappa-B p105 subunit (Homo sapiens) (UniProt P19838); assay: LTEA_HepaRG_NFKB1: Life Technologies and Expression Analysis (LTEA) Assay for Nuclear Factor Kappa B Subunit 1 (NFKB1) using HepaRG (AID 2283521)
Summary of the method: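 Human HepaRG cells receive eight half-log concentrations, highest 100 uM, for 48 h. NFKB1 expression is then quantified by qRT-PCR and analysed for up- or down-regulation relative to 0.5% DMSO vehicle.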

[2] = read-out: Protein phosphatase 2A (PPP2R4), PTPA (gene 5524); assay: LTEA_HepaRG_PPP2R4: Life Technologies and Expression Analysis (LTEA) Assay for Protein phosphatase 2A (PPP2R4) using HepaRG (AID 2283522)
Summary of the method: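 Readout is PPP2R4 transcript level by microfluidic qRT-PCR after 48 h chemical treatment of human HepaRG liver cells. Concentrations spanned 100 uM downward in half-log steps; gain or loss of signal was fitted relative to DMSO.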

[3] = read-out: Phosphatase and tensin (PTEN), PTEN (gene 5728); assay: LTEA_HepaRG_PTEN: Life Technologies and Expression Analysis (LTEA) Assay for Phosphatase and tensin (PTEN) using HepaRG (AID 2283523)
Summary of the method: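 Differentiated human HepaRG cells, plated 48 h then switched to serum-free induction medium, were exposed in duplicate for 48 h to eight half-log concentrations up to 100 uM in 0.5% DMSO. PTEN mRNA measured by TaqMan qRT-PCR, normalized to ACTB/GAPDH/POLR2A, bidirectional fit versus DMSO.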

[4] = read-out: solute carrier (SLC22A1), SLC22A1 (gene 6580); assay: LTEA_HepaRG_SLC22A1: Life Technologies and Expression Analysis (LTEA) Assay for solute carrier (SLC22A1) using HepaRG (AID 2283524)
Summary of the method: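 Human HepaRG cells were plated 48 h, switched to serum-free induction medium, then exposed in duplicate for 48 h to 8-point half-log series from 100 uM in 0.5% DMSO. SLC22A1 mRNA measured by qRT-PCR, normalized to ACTB/GAPDH/POLR2A, fitted bidirectionally versus DMSO.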

[5] = read-out: Pyruvate Dehydrogenase Kinase 4 (PDK4), PDK4 (gene 5166); assay: LTEA_HepaRG_PDK4: Life Technologies and Expression Analysis (LTEA) Assay for Pyruvate Dehydrogenase Kinase 4 (PDK4) using HepaRG (AID 2283525)
Summary of the method: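 Differentiated human HepaRG cells, pre-cultured 48 h, were exposed in duplicate for 48 h in serum-free induction medium to eight half-log concentrations up to 100 uM in 0.5% DMSO. PDK4 mRNA was quantified by qRT-PCR, normalized to ACTB, GAPDH and POLR2A, bidirectional fitting versus DMSO.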

[6] = read-out: NAD(P)H dehydrogenase [quinone] 1 (NQO1), NQO1 (gene 1728); assay: LTEA_HepaRG_NQO1: Life Technologies and Expression Analysis (LTEA) Assay for NAD(P)H dehydrogenase [quinone] 1 (NQO1) using HepaRG (AID 2283526)
Summary of the method: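 HepaRG, 48 h post-plating → serum-free induction medium → test chemical 48 h (duplicate, 100 uM top, half-log x8, 0.5% DMSO) → RNA isolation → qRT-PCR, ACTB/GAPDH/POLR2A normalization; bidirectional curve fit vs DMSO baseline.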

[7] = read-out: Nuclear factor erythroid 2-related factor 2 (Homo sapiens) (UniProt Q16236); assay: LTEA_HepaRG_NFE2L2: Life Technologies and Expression Analysis (LTEA) Assay for Nuclear factor erythroid 2-related factor 2 (NFE2L2) Transcription Factor using HepaRG (AID 2283527)
Summary of the method: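 Differentiated human HepaRG cells in serum-free induction medium were exposed for 48 h to eight concentrations (top 100 uM, half-log dilutions, 0.5% DMSO), in duplicate. NFE2L2 mRNA was quantified by TaqMan qRT-PCR, normalized to ACTB, GAPDH and POLR2A, with bidirectional fitting versus DMSO.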

[8] = read-out: succinate dehydrogenase complex iron sulfur subunit B (SDHB), SDHB (gene 6390); assay: LTEA_HepaRG_SDHB: Life Technologies and Expression Analysis (LTEA) Assay for succinate dehydrogenase complex iron sulfur subunit B (SDHB) using HepaRG (AID 2283528)
Summary of the method: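 A human HepaRG culture in serum-free induction medium received test chemicals for 48 h over an eight-point range capped at 100 uM. SDHB expression change was quantified by qRT-PCR.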

[9] = read-out: Signal transducer and activator of transcription 3 (Homo sapiens) (UniProt P40763); assay: LTEA_HepaRG_STAT3: Life Technologies and Expression Analysis (LTEA) Assay for Signal transducer and activator of transcription (STAT3) using HepaRG (AID 2283529)
Summary of the method: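 Differentiated human HepaRG cells in serum-free induction medium were exposed in duplicate for 48 h to eight half-log concentrations up to 100 uM in 0.5% DMSO. STAT3 mRNA was quantified by TaqMan qRT-PCR, normalized to ACTB, GAPDH and POLR2A, and fitted bidirectionally against DMSO.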

[10] = read-out: solute carrier (SLCO1B1), SLCO1B1 (gene 10599); assay: LTEA_HepaRG_SLCO1B1: Life Technologies and Expression Analysis (LTEA) Assay for solute carrier (SLCO1B1) using HepaRG (AID 2283530)
Summary of the method: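 Differentiated human HepaRG cells, plated 48 h, switched to serum-free induction medium and exposed in duplicate for 48 h to 8 half-log concentrations (top 100 uM) in 0.5% DMSO. SLCO1B1 mRNA by TaqMan qRT-PCR, normalized to ACTB/GAPDH/POLR2A.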

Measured: AC50

Chain of Nuclear factor erythroid 2-related factor 2 (Homo sapiens) (Q16236 whole entry, looked up): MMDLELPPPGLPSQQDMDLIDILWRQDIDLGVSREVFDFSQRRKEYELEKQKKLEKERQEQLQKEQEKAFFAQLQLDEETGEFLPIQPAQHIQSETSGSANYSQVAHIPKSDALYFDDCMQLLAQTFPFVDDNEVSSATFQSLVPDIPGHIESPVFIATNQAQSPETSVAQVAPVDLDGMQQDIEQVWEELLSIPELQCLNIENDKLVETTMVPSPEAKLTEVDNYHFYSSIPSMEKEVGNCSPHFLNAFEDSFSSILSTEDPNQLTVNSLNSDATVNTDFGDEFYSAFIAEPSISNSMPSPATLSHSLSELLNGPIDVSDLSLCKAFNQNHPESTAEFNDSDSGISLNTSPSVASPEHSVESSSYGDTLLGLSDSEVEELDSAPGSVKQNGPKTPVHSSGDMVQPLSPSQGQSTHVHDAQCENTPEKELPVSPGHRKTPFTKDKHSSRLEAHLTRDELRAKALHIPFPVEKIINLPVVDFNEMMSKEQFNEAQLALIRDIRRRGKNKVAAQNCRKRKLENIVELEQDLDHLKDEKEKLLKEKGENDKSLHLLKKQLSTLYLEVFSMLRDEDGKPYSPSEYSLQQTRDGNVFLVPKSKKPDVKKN
Chain of Nuclear factor NF-kappa-B p105 subunit (Homo sapiens) (P19838 whole entry, looked up): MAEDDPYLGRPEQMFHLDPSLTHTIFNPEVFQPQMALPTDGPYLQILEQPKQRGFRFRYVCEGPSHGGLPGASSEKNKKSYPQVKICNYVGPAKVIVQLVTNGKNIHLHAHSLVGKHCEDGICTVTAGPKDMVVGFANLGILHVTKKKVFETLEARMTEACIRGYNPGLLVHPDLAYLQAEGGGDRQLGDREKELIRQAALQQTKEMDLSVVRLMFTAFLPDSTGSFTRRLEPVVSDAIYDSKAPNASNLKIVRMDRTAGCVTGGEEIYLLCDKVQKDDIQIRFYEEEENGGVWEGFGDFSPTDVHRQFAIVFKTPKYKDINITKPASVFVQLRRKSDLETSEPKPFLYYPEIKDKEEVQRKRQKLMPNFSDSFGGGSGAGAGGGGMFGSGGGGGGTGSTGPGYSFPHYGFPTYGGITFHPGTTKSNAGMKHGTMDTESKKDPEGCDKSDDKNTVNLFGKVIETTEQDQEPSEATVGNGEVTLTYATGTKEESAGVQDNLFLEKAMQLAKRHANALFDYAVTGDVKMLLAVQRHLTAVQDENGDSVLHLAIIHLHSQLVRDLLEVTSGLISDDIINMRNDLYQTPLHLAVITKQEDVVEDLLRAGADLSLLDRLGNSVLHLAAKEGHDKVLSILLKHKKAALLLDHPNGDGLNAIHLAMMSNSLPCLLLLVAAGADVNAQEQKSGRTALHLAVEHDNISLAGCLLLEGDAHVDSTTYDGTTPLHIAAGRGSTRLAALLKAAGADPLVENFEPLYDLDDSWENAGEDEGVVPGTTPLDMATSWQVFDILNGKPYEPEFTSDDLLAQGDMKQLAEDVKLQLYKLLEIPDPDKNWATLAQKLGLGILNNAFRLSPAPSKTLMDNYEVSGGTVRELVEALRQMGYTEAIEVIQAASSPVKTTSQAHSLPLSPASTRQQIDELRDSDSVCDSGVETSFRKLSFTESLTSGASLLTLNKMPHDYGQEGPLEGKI
Chain of Signal transducer and activator of transcription 3 (Homo sapiens) (P40763 whole entry, looked up): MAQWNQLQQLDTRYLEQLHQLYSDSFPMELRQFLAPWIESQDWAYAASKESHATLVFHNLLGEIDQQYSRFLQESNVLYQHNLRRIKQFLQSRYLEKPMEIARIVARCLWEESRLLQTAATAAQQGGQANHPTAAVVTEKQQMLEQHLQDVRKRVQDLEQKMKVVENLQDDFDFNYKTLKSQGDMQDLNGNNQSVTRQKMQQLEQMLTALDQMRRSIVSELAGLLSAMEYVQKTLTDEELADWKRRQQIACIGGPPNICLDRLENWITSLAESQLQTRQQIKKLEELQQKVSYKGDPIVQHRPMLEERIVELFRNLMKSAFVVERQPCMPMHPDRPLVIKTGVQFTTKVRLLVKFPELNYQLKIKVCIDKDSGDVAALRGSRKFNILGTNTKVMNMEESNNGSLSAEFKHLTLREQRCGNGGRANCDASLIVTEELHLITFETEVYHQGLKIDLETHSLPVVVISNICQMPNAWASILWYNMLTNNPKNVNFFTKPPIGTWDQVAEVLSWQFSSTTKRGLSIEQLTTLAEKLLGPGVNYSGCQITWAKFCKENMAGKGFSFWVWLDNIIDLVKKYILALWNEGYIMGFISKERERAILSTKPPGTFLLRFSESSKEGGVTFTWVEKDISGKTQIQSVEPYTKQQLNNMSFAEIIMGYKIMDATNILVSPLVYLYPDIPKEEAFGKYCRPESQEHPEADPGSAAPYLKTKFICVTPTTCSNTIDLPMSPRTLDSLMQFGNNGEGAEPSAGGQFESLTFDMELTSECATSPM

CC(C)OC(=O)Nc1cccc(Cl)c1
inactive: [1] | [2] | [3] | [4] | [5] | [6] | [7] | [8] | [9] | [10]

CCOC1Oc2ccc(OS(C)(=O)=O)cc2C1(C)C (configuration not stated)
inactive: [2] | [3] | [6] | [7]
active: [1] 9.92 µM | [4] 71.9 µM | [5] 85.7 µM | [8] 9.92 µM | [9] 21.4 µM | [10] 73.6 µM

CN1CSC(=S)N(C)C1
inactive: [1] | [2] | [3] | [4] | [5] | [6] | [7] | [8] | [9] | [10]

CC(C)(C)C(O)C(Oc1ccc(Cl)cc1)n1cncn1 (configuration not stated)
active: [7] 9.92 µM
inactive: [1] | [2] | [3] | [4] | [5] | [6] | [7] | [8] | [9] | [10]

CNC(=O)Oc1cccc(N=CN(C)C)c1
inactive: [2] | [3] | [4] | [5] | [6] | [7] | [8] | [9] | [10]

CCCN(CCOc1c(Cl)cc(Cl)cc1Cl)C(=O)n1ccnc1
inactive: [2] | [6] | [9]
active: [3] 79.1 µM | [4] 29.5 µM | [5] 30.8 µM | [7] 29.9 µM | [8] 12.1 µM | [10] 64.2 µM

CNC(=O)CSP(=S)(OC)OC
inactive: [2] | [3] | [4] | [5] | [6] | [7] | [8] | [9] | [10]

CC1(C)C(C=C(Cl)Cl)C1C(=O)OC(C#N)c1ccc(F)c(Oc2ccccc2)c1 (configuration not stated)
inactive: [1] | [2] | [3] | [4] | [6] | [8] | [9] | [10]
active: [5] 50 µM | [7] 50 µM

O=C(O)COc1ccc(Cl)cc1Cl
active: [5] 38.5 µM
inactive: [2] | [3] | [4] | [6] | [7] | [8] | [9] | [10]

CNC(=O)/C=C(\C)OP(=O)(OC)OC
active: [5] 37.1 µM
inactive: [2] | [3] | [4] | [6] | [7] | [8] | [9] | [10]

O=S(=O)(O)C(F)(F)C(F)(F)C(F)(F)C(F)(F)C(F)(F)C(F)(F)C(F)(F)C(F)(F)F
inactive: [2] | [3] | [4] | [6] | [7] | [8] | [9] | [10]
active: [2] 50 µM | [4] 90.2 µM and 89.8 µM and 83.1 µM | [5] 27 µM [middle of 4 runs] | [7] 58 µM | [8] 9.92 µM | [10] 93.1 µM and 79 µM and 77.6 µM

O=S1OCC2C(CO1)C1(Cl)C(Cl)=C(Cl)C2(Cl)C1(Cl)Cl (configuration not stated)
active: [4] 63 µM | [10] 20.8 µM
inactive: [1] | [2] | [3] | [5] | [6] | [7] | [8] | [9]

CCN(CC)C(=O)SCc1ccc(Cl)cc1
inactive: [1] | [2] | [3] | [4] | [5] | [6] | [7] | [8] | [9] | [10]

COP(=S)(OC)Oc1ccc([N+](=O)[O-])cc1
inactive: [1] | [2] | [3] | [4] | [5] | [6] | [7] | [8] | [9] | [10]

CC1(c2ccc(Oc3ccccc3)cc2)OC(=O)N(Nc2ccccc2)C1=O (configuration not stated)
active: [2] 12.1 µM | [4] 13.5 µM | [5] 32.1 µM | [6] 50.2 µM | [7] 23 µM | [9] 50.2 µM | [10] 30.6 µM
inactive: [3] | [8]

N#Cc1c(Cl)c(Cl)c(Cl)c(C#N)c1Cl
inactive: [2] | [6] | [7] | [8] | [9] | [10]
active: [3] 68.7 µM | [4] 61.5 µM | [5] 75.6 µM

COc1nn(CSP(=S)(OC)OC)c(=O)s1
inactive: [1] | [2] | [3] | [4] | [5] | [6] | [7] | [8] | [9] | [10]

Clc1ccccc1-c1nnc(-c2ccccc2Cl)nn1
active: [4] 50 µM
inactive: [2] | [3] | [5] | [6] | [7] | [8] | [9] | [10]
